Rows were chosen to be rich in hits. Some 19% of all compounds tested hit in one or more screens of this group.
MARV entry inh: Marburg virus entry inhibition; Marburg virus pseudotyped entry inhibition, cell reporter; Potency, µM (series often up to 37.8 µM), for inactives: at the top dose activity change, negative = inhibition, usual class: inhibitors; 1.8% of 300,000 active; AID 540276; calls by dose curve; tested in HEK293 cells; also: potency is read from the fitted curve at half-maximal effect; % is scaled to controls: 0 for no effect and ±100 for the full control effect
Pf growth 48h: inhibits P. falciparum growth in the first generation, 48 h; P. falciparum luciferase growth in erythrocytes, 48 h; Potency, µM (titrated, usually from 28.7 µM), without a hit: at the top dose activity change, negative = inhibition, hits mostly inhibitors; 5.9% of 310,000 active; also: potency is read from the fitted curve at half-maximal effect; % is scaled to controls: 0 for no effect and ±100 for the full control effect
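Compounds are pin-transferred into medium, infected erythrocytes (2% hematocrit, 0.1% parasitemia final) are added, and plates sit one parasite generation at 37 C in 5% CO2. Detection reagent is then added and luminescence measured.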
LASV entry inh: inhibitors of Lassa virus binding or cell entry. 1.2% of 300,000 active. Lassa virus pseudotype entry inhibition, cell reporter. Potency, µM (top dose mostly 37.9 µM), inactives show top-dose activity change, negative = inhibition, hits mostly inhibitors. AID 540256; calls by dose curve; tested in HEK293 cells; also: potency is read from the fitted curve at half-maximal effect; % is scaled to controls: 0 for no effect and ±100 for the full control effect; nearly all actives have a fitted effect of over 50% in size
Pf growth 96h: inhibits malaria parasite growth, 96 h; P. falciparum luciferase reporter growth, 96 h; Potency, µM (series often up to 28.7 µM), for the others: at the top dose activity change, negative = inhibition, most hits filed as inhibitors; 6.9% of 320,000 active; also: potency is read from the fitted curve at half-maximal effect; % is scaled to controls: 0 for no effect and ±100 for the full control effect
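Plates of compound plus infected erythrocytes (2% hematocrit, 0.05% parasitemia final) incubate 96 hours, 37 C, 5% CO2. Detection reagent added; reduced luminescence from the parasites' luciferase reporter flags inhibition.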
Cycloheximide cs: counter-screen hit for Shiga toxin inhibitors, cycloheximide. 12% of 300,000 active. cell reporter, cycloheximide protein synthesis inhibition counterscreen. max response, %; in the data active = max response mostly above about 13%, no sharp cut-off; inactive = mostly below about 14%; also: read at 38.3 µM for the half of the compounds with a filed dose; 0% is about no effect
Shiga toxin inh: Shiga toxin inhibition; Vero cells, Shiga toxin protein synthesis inhibition reporter; inhibition, % at 38.7 µM; 9.2% of 290,000 active; AID 2315; in the data active = inhibition mostly above about 28%, no sharp cut-off; inactive = mostly below about 43%; also: 0% is about no effect
Starred values were filed as active, the others as inactive; ? = inconclusive; . = no result shown; [ ] = remark or other dose. Unless noted, calls follow the shape of the dose curve; as a rule, active = well fitted inhibition curve with a large enough effect; inconclusive = small, poorly fitted or top-dose-only effect, or another doubt; inactive = no such curve, though single readings can be large or run the other way.

SMILES | MARV entry inh | Pf growth 48h | LASV entry inh | Pf growth 96h | Cycloheximide cs | Shiga toxin inh
CC(=O)c1cccc(NC(=S)Nc2cccc3ccccc23)c1 | . | 0% | . | 7% | 44* | 83*
NCCc1c(Cc2ccccc2)[nH]c2ccccc12 | ? | . | 18% | . | . | .
Cc1cc(NC(=O)CSCC(=O)Nc2ccccc2OC(F)F)no1 | -1%[46.1 µM] | -21% | -15% | 7% | . | .
Cc1ccc(-c2csc(=Nc3cccnc3)n2CCCN2CCCC2=O)cc1C | -24% | ? | -13% | 12µM* | -3 | -12
Cc1cccc(CN2CCN(C(=O)Cc3ccccc3)CC2)c1 | 14%[46.1 µM] | ? | 4%[46.1 µM] | ? | 6 | 24
Cc1cccc(NC(=S)NCCCN2CCOCC2)c1 | -3% | -1% | 14% | -2% | -2 | 1
O=C(NCC1COc2ccccc2O1)c1ccccc1 (stereo unspecified) | 15% | 172% | 3% | -29% | 50* | 103*
COc1ccc(/C=C2\N=C(SC)SC2=O)cc1OC | ? | 3% | 7% | ? | -4 | -13
O=C(O)C1CCCN1c1nc(-c2ccc(Cl)c(Cl)c2)cc(C(F)(F)F)n1 (stereo unspecified) | 0.5µM* | ? | ? | ? | . | .
O=C(CC1OC(=O)c2ccccc21)NCC1COc2ccccc2O1 (stereo unspecified) | 3% | 23% | -20% | 16% | . | .
CC(C)OC(=O)C1C(=O)CC(C)(O)C(C(=O)OC(C)C)C1c1ccc([N+](=O)[O-])cc1 (stereo unspecified) | -2% | ? | -14% | -17% | -6 | -2
Cc1ccccc1OCc1nnc(SC(C)C(=O)O)n1Cc1ccccc1 (stereo unspecified) | 23%[46.1 µM] | 30% | 0%[46.1 µM] | -5% | -4 | -11
O=C1C=C(NCc2ccccc2)CCC1 | ? | -1% | 4% | 31% | -1 | 6
Cc1cccc(/C=N/NC(=O)c2ccc(NC(=O)c3cccc(Cl)c3)cc2)n1 | -20%[46.1 µM] | ? | 18%[46.1 µM] | 71% | 1 | -3
COc1ccc2cc3cc(C(=O)NCCCN4CCOCC4)oc3nc2c1 | -20% | ? | -27% | 1.2µM* | 17 | 26
CCCCn1c(-c2csc3c2CCCC3)n[nH]c1=S | 3% | . | 0% | -9% | 22 | 37
COc1ccc2[nH]c(=O)c(CN(C(=O)NC3CCCCC3)C3CCCCC3)cc2c1 | 8% | -18% | 13% | ? | 2 | -20
COc1ccc(NC(=O)N2CCc3nc(-c4ccccc4)c4c(c3C2)CO[C@@H](C)C4)cc1 | 6%[14.2 µM] | . | . | . | . | .
CC(CCc1ccccc1)NC(=O)C1CCN(S(=O)(=O)N2CCCCC2)CC1 (stereo unspecified) | -15% | ? | 0% | 1µM* | -3 | -5
COc1ccc2cc3cc(C(=O)NCCN4CCc5ccccc5C4)oc3nc2c1 | -17% | 3.3µM* | ? | ? | 21 | 36*
O=C(O)c1[nH]c2ccccc2c1-c1ccccc1 | 5% | . | -15% | 10% | 13 | -7
Cc1ccc(SCC(c2ccccc2)N2CCN(C)CCC2=O)cc1 (stereo unspecified) | . | . | . | . | 31* | 52*
Cc1ccc(-c2cc(C(=O)N/N=C/c3ccc([N+](=O)[O-])o3)c3ccccc3n2)o1 | ? | -25% | ? | 3.3µM* | 32* | 80*
O=C(NCc1ccco1)c1cc(-c2cccs2)on1 | 12% | 337% | -28% | -26% | 55* | 121*
Cc1cc(C)c(C#N)c(OCC(=O)c2ccc(Br)cc2)n1 | 7% | ? | 4% | 4.7µM* | 9 | -11
SMILES | MARV entry inh | Pf growth 48h | LASV entry inh | Pf growth 96h | Cycloheximide cs | Shiga toxin inh
O=C(/C=C/c1ccc2c(c1)OCO2)N1CCCCC1 | 13% | 155% | -2% | ? | 39* | 45*
O=C(CC1CCCC1)N1CCN(S(=O)(=O)c2ccc(F)cc2)CC1 | -13% | 2% | -4% | -17% | . | .
N#Cc1c(-c2ccco2)cc(-c2ccccn2)nc1N | ? | 3% | -1% | . | 33* | 49
O=C(N/N=C/C(Br)=C/c1ccccc1)c1ccccc1F | ? | ? | ? | ? | 34* | 86*
CCc1ccc(N(CC)C(=O)Cc2c(C(=O)O)n(C)c3ccccc23)cc1 | 15% | 10% | 16% | -26% | -2 | -6
CSc1cccc(NC(=O)N2CCc3ccc(NC(=O)c4ccccn4)cc3C2)c1 | . | 9% | . | ? | 18* | 77*
COc1ccc(-c2[nH]ncc2CN(C)Cc2nonc2C)c(OC)c1 | . | 9% | . | 10µM* | 1 | -7
O=C(Nc1nc2c(F)cccc2s1)c1ccc([N+](=O)[O-])o1 | . | ? | . | ? | 11* | 9
CO/N=C\CC(=O)Nc1ccc(Cl)cc1Cl | ? | 25% | -24% | 56% | 21* | 46
Cc1cc(NC(=O)CSc2nnc(-c3cccnc3)n2N)no1 | 3%[46.1 µM] | 6% | ? | . | -2 | 5
O=C(c1ccccc1F)N(Cc1cccs1)C1CCS(=O)(=O)C1 (stereo unspecified) | -12%[46.1 µM] | 4% | 7% | ? | -4 | -14
Cc1cccc(NC(=S)N2CCCCCC2)c1 | ? | 45% | -1% | 47% | 8.0* | 21
CC(=O)c1cccc(NC(=O)COC(=O)CC2CC3CCC2C3)c1 (stereo unspecified) | 9% | -7% | -6% | 8% | . | .
CCC(=O)Nc1ccc2c(c1)C(=O)N(C)C2=O | 16% | . | -2% | 35% | -2 | -7
Cc1cccc(Cn2cccc(C(=O)Nc3ccc(F)cc3F)c2=O)c1 | . | . | 2%[46.1 µM] | . | . | .

Bioassay records as filed in PubChem.
